Screens from PubChem BioAssay.
A selection: hits, their analogues and other compounds. The true share with any hit is near 3.7%.
Nrf2 inh: Nrf2 qHTS screen for inhibitors; Potency, µM (titrated, usually from 46 µM), for inactives: top-dose activity change, negative = inhibition, usual class: inhibitors; actives 2.1% (n = 360,000); A549 ARE-Fluc reporter, luciferase luminescence, 18-24 h; further: on the % scale 0 is the no-effect control and ±100 the full control effect; nearly all actives have a fitted effect of over 60% in size
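Nrf2 function is reported as luminescence of an ARE-controlled luciferase in A549 cells. Compounds were tested at several concentrations, and a CellTiter-Fluor read on the same wells flagged cytotoxicity.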
ELG1 repair inh: qHTS screen for small molecules that inhibit ELG1-dependent DNA repair in human embryonic kidney (HEK293T) cells expressing luciferase-tagged ELG1; HEK293T ELG1-luciferase reporter, luminescence, 16 h; DNA damage induced by 5-fluorouridine; Potency, µM (top dose mostly 46.1 µM), inactives show at the top dose activity change, negative = inhibition, usual class: inhibitors; actives 2.3% (n = 330,000); AID 504467, 2011; further: on the % scale 0 is the no-effect control and ±100 the full control effect; nearly all actives have a fitted effect of over 55% in size
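In this reporter screen, reduction of luminescence relative to DMSO vehicle indicated activity. Compounds and 5-fluorouridine were added together to 2,000 cells per well, incubated for 16 hr at 37 °C, then developed with ONE-Glo.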
Nrf2 activator: qHTS of Nrf2 Activators | Potency, µM (titrated, usually from 46.1 µM), for inactives: at the top dose activation, usual class: activators | AREc32 ARE-luciferase reporter (MCF7-derived line), luminescence, 24 h | AID 624171, 2012 | actives 0.31% (n = 410,000); further: % of control where 0% means no effect; nearly all actives have a fitted effect of over 65% in size
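Nrf2 activation is followed as ARE-luciferase induction in the AREc32 line after one day of compound treatment; luminescence is read with Steady-Glo.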
A549 tox-1: Nrf2 qHTS screen for inhibitors: counterscreen for cytotoxicity; A549 ARE-Fluc cells, CellTiter-Fluor viability, 18-24 h; Potency, µM (series often up to 46 µM), without a hit: at the top dose activity change, negative = cytotoxicity, actives largely listed as inhibitors; actives 0.16% (n = 390,000); AID 504648, 2011; further: on the % scale 0 is the no-effect control and ±100 the full control effect
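Cytotoxicity counterscreen: CellTiter-Fluor fluorescence was measured in A549 ARE_Fluc cells after 18-24 h of compound exposure in a concentration series. The subsequent BugLite luminescent read reports ARE-luciferase activity.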
FLuc enzyme inh: Nrf2 qHTS screen for inhibitors: Purified Fluc Biochemical Counterscreen for Hit Validation; shares compounds with Nrf2 inh; purified firefly luciferase, luminescence inhibition; Potency, µM (series often up to 57.5 µM), for the others: top-dose activity change, negative = inhibition, actives largely listed as inhibitors; actives 4% (n = 1,400); further: on the % scale 0 is the no-effect control and ±100 the full control effect; nearly all actives have a fitted effect of over 65% in size
Target sequence (P08659 whole entry, looked up): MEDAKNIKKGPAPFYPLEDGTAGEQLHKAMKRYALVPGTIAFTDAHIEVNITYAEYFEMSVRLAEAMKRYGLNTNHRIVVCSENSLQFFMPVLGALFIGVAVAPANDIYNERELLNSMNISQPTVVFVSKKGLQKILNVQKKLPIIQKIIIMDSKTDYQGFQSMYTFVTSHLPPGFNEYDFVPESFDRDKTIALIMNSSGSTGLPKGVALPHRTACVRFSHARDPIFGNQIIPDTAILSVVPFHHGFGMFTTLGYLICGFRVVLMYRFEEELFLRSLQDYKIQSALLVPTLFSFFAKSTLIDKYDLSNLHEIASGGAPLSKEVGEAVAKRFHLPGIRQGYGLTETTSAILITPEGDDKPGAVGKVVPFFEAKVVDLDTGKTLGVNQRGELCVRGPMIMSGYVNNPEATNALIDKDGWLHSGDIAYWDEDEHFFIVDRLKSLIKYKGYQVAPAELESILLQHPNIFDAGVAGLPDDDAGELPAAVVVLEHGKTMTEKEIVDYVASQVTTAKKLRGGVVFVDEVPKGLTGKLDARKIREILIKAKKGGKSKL
A549 tox-2: Nrf2 qHTS screen for inhibitors: A549 ARE-Fluc Cytotoxicity Counterscreen for Hit Validation. shares compounds with Nrf2 inh. A549 ARE-Fluc cells, cytotoxicity counterscreen. AID 720523, 2013. actives 2% (n = 1,400). Potency, µM (highest dose often 46.1 µM), for inactives: top-dose activity change, negative = cytotoxicity, most hits filed as inhibitors;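 further: cells exposed to compounds for 18 to 24 hours; on the % scale 0 is the no-effect control and ±100 the full control effect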
Nrf2 ARE inh: Nrf2 qHTS screen for inhibitors: Nrf2 A549 ARE-Fluc Confirmation Assay for Hit Validation | shares compounds with Nrf2 inh | A549 ARE-firefly luciferase reporter, luminescence | Potency, µM (top dose mostly 46.1 µM), for the others: at the highest dose activity change, negative = inhibition, hits mostly inhibitors | actives 74% (n = 1,400) | AID 720524, 2013; further: on the % scale 0 is the no-effect control and ±100 the full control effect; nearly all actives have a fitted effect of over 65% in size
* = called active by the depositor; u = inconclusive; x = no result shown; [ ] = dose if it differs, or a comment. The call rests on the fitted dose curve; in most records, active means well fitted curve in the direction sought with a large enough effect; inconclusive means small, poorly fitted or top-dose-only effect, or another doubt; inactive means no such curve, though single readings can be large; an effect the other way counts as inactive or inconclusive. Potency means the concentration at half of the fitted maximal effect.

SMILES | Nrf2 inh | ELG1 repair inh | Nrf2 activator | A549 tox-1 | FLuc enzyme inh | A549 tox-2 | Nrf2 ARE inh
O=C1CCCN1C(=O)CSc1ncnc2sccc12 | u | 13.4% | 5.5% | -1.8% | x | x | x
O=C(CNc1ccc2ccccc2c1)N/N=C/c1ccc([N+](=O)[O-])o1 | -5.3% | -16.0% | 16.5% | -3.3% | x | x | x
CCN(c1ccccc1)S(=O)(=O)c1ccc(C(=O)Nc2nnc(-c3ccco3)o2)cc1 | 5.17µM* | u | -2.3% | -22.4% | 0.9% | -26.3% | 5.17µM*
CC1CN(C(=O)c2ccc(NS(=O)(=O)c3ccc(F)cc3)cc2)CC(C)O1 (configuration not stated) | -19.5% | 10.4% | -0.8% | 11.2% | x | x | x
CCc1ccc(NC(=O)C2CCN(S(=O)(=O)c3cccs3)CC2)cc1 | 3.66µM* | u | 4.7% | -25.5% | -3.7% | -7.9% | 9.2µM*
O=c1[nH]c2ccccc2nc1-c1nnnn1Cc1ccccc1 | x | x | 0.6% | x | x | x | x
CCOC(=O)c1c(NC(=O)CC2SC(N)=NC2=O)sc2c1CCCC2 (configuration not stated) | 1.64µM* | -1.9% | 2.5% | -24.1% | -1.0% | -0.6% | u
COc1cc(NS(=O)(=O)c2ccc3c(c2)CC(C)N3C(=O)C2CCC2)cc(OC)c1OC (configuration not stated) | 6.51µM* | x | x | -25.8% | -1.9% | -15.6% | 2.59µM*
CS(=O)(=O)c1ccc(C(=O)OCC(=O)Nc2ccc(OC(F)(F)F)cc2)cc1[N+](=O)[O-] | 21.4% | x | x | 7.6% | x | x | x
CCCN(CCC)C1=CC(=[N+]2CCCC2)CC(C)(C)C1 | 2.06µM* | u | 2.3% | -16.9% | -0.4% | -9.8% | 4.61µM*
CC1(C(=O)O)CCC(C(=O)Nc2ccc(F)cc2)C1(C)C (configuration not stated) | 8.4% | 5.8% | -0.7% | -4.6% | x | x | x
CCC(=O)N1CCc2cc(Br)cc(S(=O)(=O)NCCc3cccc(C)c3)c21 | x | x | 4.7% | -13.7% | x | x | x
Cc1cc(F)ccc1S(=O)(=O)Nc1ccccc1C(=O)Nc1ccccc1-c1nc2ccccc2[nH]1 | 4.11µM* | u | -2.3% | 23.1µM* | 1.7% | u | 16.4µM*
Cc1cc(Cl)c(S(=O)(=O)N2CCSCC2)cc1OCC(=O)NC1CCCCC1 | 6.51µM* | 9.2µM* | 2.2% | u | -1.0% | -24.1% | 4.61µM*
COc1cccc(CNC(=O)N2CCC(CN3CCC(C)CC3)CC2)c1 | x | x | 1.0% | 1.4% | x | x | x
CC(C)Oc1ccc(CN2CCC2(C)C(=O)Nc2cnc3ccccc3c2)cc1 (configuration not stated) | x | x | 4.7% | x | x | x | x
CC1CCCC=CC2CC(OC(=O)CN(C)C)CC2C(O)C=CC(=O)O1 (configuration not stated) | 0.206µM* | x | -0.9% | u | 1.4% | u | 0.411µM*
CCC(C)Nc1sc(S(=O)(=O)CC)nc1S(=O)(=O)c1ccc(C)cc1 (configuration not stated) | -4.5% | x | 0.1% | 10.5% | x | x | x
CN(C)S(=O)(=O)c1ccc(Nc2nc(C3CC3)nc3c2nnn3Cc2ccccc2Cl)cc1 | 5.8µM* | u | 5.5% | -23.9% | 2.3% | -23.8% | 4.11µM*
CCOC(=O)c1ccc(NS(=O)(=O)c2ccc(Cl)nc2)cc1 | x | -14.8% | x | x | x | x | x
COc1ccc(NC(=O)Nc2nnc(-c3ccccc3F)s2)cc1 | u | u | u | -4.7% | x | x | x
OCCNc1nc2ccccc2nc1NCCO | -3.8% | 11.9% | -0.2% | -12.2% | x | x | x
CC(=O)OCC(=O)C1(O)CCC2C3CCC4=CC(=O)CCC4(C)C3(Cl)C(O)CC21C (configuration not stated) | 1.16µM* | x | 0.7% | -2.3% | 0.5% | -12.1% | 0.517µM*
Cc1ccc(F)cc1NC(=O)N1CCN(c2ccnc3cc(Cl)ccc23)CC1 | 9.2µM* | u | -0.9% | -16.9% | -1.4% | -3.0% | 9.2µM*
COCc1nnc(NC(=O)c2ccc(S(=O)(=O)N(C)c3ccccc3)cc2)o1 | u | 1.0% | -1.9% | 4.2% | x | x | x
SMILES | Nrf2 inh | ELG1 repair inh | Nrf2 activator | A549 tox-1 | FLuc enzyme inh | A549 tox-2 | Nrf2 ARE inh
CC(C)(CNC(=O)CO/N=C1/C=C2CCC3C(C(O)C[C@@]4(C)C3CC[C@]4(O)C(=O)CO)[C@@]2(C)CC1)C(O)C(=O)O (some centres not stated) | 1.84µM* | 18.9% | 0.3% | -3.0% | -1.7% | -1.7% | x
Nc1c(S(=O)(=O)c2ccccc2)c2nc3ccccc3nc2n1/N=C/c1ccco1 | 5.8µM* | u | 0.2% | -19.5% | u | -24.9% | 2.06µM*
CCc1cccc(N2C(=O)CSC23C(=O)Nc2ccccc23)c1 (configuration not stated) | -7.6% | x | -0.7% | -2.6% | x | x | x
CN(C)c1cc[n+](CC(=O)Nc2ccc(Cl)c([N+](=O)[O-])c2)cc1 | 4.61µM* | 8.9% | -0.5% | -3.2% | -0.4% | -5.2% | 8.2µM*
FC(F)(F)c1cnc(N2CCC(=NOCc3ccc(Cl)cc3)CC2)c(Cl)c1 | 8.2µM* | -2.0% | -1.0% | -25.2% | 1.4% | 21.4% | 6.8%
Cc1ccccc1NC(=O)CCn1nc(-c2ccc(Cl)cc2)c2ccccc2c1=O | -5.7% | x | 2.6% | 5.2% | x | x | x
O=C(CCNS(=O)(=O)c1cccs1)N1CCN(c2cccc(Cl)c2)CC1 | u | 1.5% | -0.8% | -5.2% | x | x | x
COc1ccc(N2CCN(S(=O)(=O)CCNC(=O)c3c(F)cccc3Cl)CC2)cc1 | x | x | -0.7% | 10.6% | x | x | x
COc1cc(Cl)c(NS(=O)(=O)c2ccc3c(c2)CC(C)N3C(=O)C2CCC2)c(OC)c1 (configuration not stated) | 9.2µM* | x | -1.3% | -22.5% | 0.4% | -10.7% | 8.2µM*
CCOc1ccc(CN2CCC(n3nccc3NC(=O)CCCc3ccccc3)CC2)cc1 | u | u | 0.0% | 5.3% | x | x | x
COc1cccc(-c2cnc(C(O)c3ccc(Cl)cc3)[nH]2)c1 (configuration not stated) | x | x | 4.7% | x | x | x | x
